# From PubChem BioAssay (NCATS)
# Inconclusive results are not listed. Unmarked numbers belong to inactive results. The call rests on the fitted dose curve; tested in HEK293 reporter line.
# Assay: qHTS for Inhibitors of the Functional Ribonucleoprotein Complex (vRNP) of Lymphocytic Choriomeningitis Arenaviruses (LCMV): Viability assay - alamar blue signal for LCMV Primary Screen (AID 1347085); further: nearly all actives have a fitted effect of over 80% in size
# Conditions: alamar blue viability counter-screen, LCMV vRNP screen cells; series mostly up to 57.5 µM; activity change, negative = lower viability: at the top concentration
# On the % scale 0 is the no-effect control and ±100 the full control effect.
row,SMILES,"activity change, negative = lower viability"
1,C=CC(C)=C[C@@]1(C)SC(=O)C(C)=C1O,4.28%
2,O=C(CO)c1c[nH]c2ccccc12,-28.9%
3,O=C(c1ccccc1)N1CCCCC1,8.43%
4,COC(=O)c1c(C)cc(O)c(C)c1O,-0.74%
5,C[C@@H]1CC[C@]2(C(=O)O[C@@H]3O[C@H](CO)[C@@H](O)[C@H](O)[C@H]3O)CC[C@]3(C)C(=CCC4[C@@]5(C)CC[C@H](O[C@@H]6OC[C@H](O)[C@H](O[C@@H]7O[C@H](CO)[C@@H](O)[C@H](O)[C@H]7O)[C@H]6O)C(C)(C)C5CC[C@]43C)C2[C@]1(C)O (some centres not stated),9.2%
6,C[C@H](Cn1cnc2c(N)ncnc21)OCP(=O)(O)O,13.1%
7,CNCC(=O)O,9.74%
8,C=CC(C)(CCC=C(C)C)OC(=O)CC(C)C (configuration not stated),5.82% [at 115 µM]
9,C[C@@H]1O[C@@H](OC2C(O)C(OCCc3ccc(O)c(O)c3)OC(CO)C2OC(=O)/C=C/c2ccc(O)c(O)c2)[C@H](O)[C@H](O)[C@H]1O (some centres not stated),2.82%
10,COc1cc(O)cc2c1[C@@H]1Oc3c(ccc(O)c3CC=C(C)C)[C@@H]1CO2,1.02%
11,CC(C)CCOC(=O)CC(C)C,-84.4% [at 115 µM]
12,COc1ccc([C@H]2c3cc(OC)c(OC)cc3C[C@@H](C)[C@@H]2C)cc1OC,12.4%
13,CC(C)=C[C@H]1C[C@H](C)[C@H]2CC[C@H](C)c3c(O[C@@H]4OC[C@@H](O)[C@H](O)C4O)c(O)c(C)c1c32 (some centres not stated),4.02%
14,CN(CC=CC#CC(C)(C)C)Cc1cccc2ccccc12,0.732%
15,C/C=C\C/C=C/CCCCCCCCOC(C)=O,8.67% [at 115 µM]
16,COc1c2c(c3c(c1OC)c(=O)c1ccccc1n3C)OCO2,12.6%
17,NC1=N[C@H](O)[C@H]2C3O[C@]4(O)O[C@H](C(O)[C@@]2(N1)[C@@H]4O)C3(O)CO (some centres not stated),9.86%
18,CC1CC[C@@]2(OC1)O[C@H]1CC3[C@@H]4C[C@@H](O)[C@@]5(O)C[C@@H](O)[C@H](O)C[C@]5(C)[C@H]4CC[C@]3(C)[C@H]1[C@@H]2C (some centres not stated),-1.16%
19,COc1cc2oc(=O)c3c4c(cc5ccc(c1CCN(C)C)c2c53)OCO4,-21.4%
20,CN1CCc2cc3c(cc2C1)OCO3,6.45%
21,CC1=CC2OC3CC4OC(=O)C=CC=CC(C(C)O)OCC(O)C(C)CC(=O)OCC2(CC1O)C4(C)C31CO1 (configuration not stated),-144%
22,CC/C=C\CCOC(C)=O,9.1% [at 115 µM]
